Inconclusive results are not listed. Activity calls are given as the source filed them. Unless noted, the call rests on the fitted dose curve; in most records, active means well fitted curve in the direction sought with a large enough effect; inconclusive means small, poorly fitted or top-dose-only effect, or another doubt; inactive means no such curve, though single readings can be large; an effect the other way counts as inactive or inconclusive.
What was measured:
[1] = biological target: Tyrosyl-DNA phosphodiesterase 1 (Homo sapiens) (UniProt Q9NUW8); assay: Confirmation Assay for Inhibitors of Tyrosyl-DNA Phosphodiesterase (TDP1) (AID 489007); settings: recombinant human TDP1 enzymatic activity, dose-response; further: potency means the concentration at half of the fitted maximal effect; nearly all actives have a fitted effect of over 40% in size
Procedure, shortened: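 Tdp1 1 nM + cpd, 15 min RT; add biotin/phosphotyrosine-FITC oligo 15 nM, 5 min RT; add AS donor/acceptor beads 10 ug/ml, 10 min RT; read AlphaScreen. No-enzyme wells = max signal.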

CP260 = assay: qHTS profiling for inhibitors of Plasmodium falciparum proliferation (AID 504749);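 further: 0% = DMSO vehicle and full inhibition = artemisinin control; nearly all actives have a fitted effect of over 60% in size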; settings: P. falciparum in erythrocytes, SYBR Green DNA, 72 h; series mostly up to 28.7 µM
Procedure, shortened: (§1)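 Infected RBCs, 0.3% parasitemia/2.5% Hct final; cpd 72 h, 37 C, 5% CO2; lysis buffer with saponin/triton/SYBR Green I, o/n RT dark; FI 485/535; norm. to artemisinin (0.29 uM) and DMSO.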

CP286 = assay: as above; settings: P. falciparum in erythrocytes, SYBR Green DNA, 72 h; series mostly up to 28.7 µM
Procedure, shortened: as §1

[2] = biological target: Estrogen receptor (Homo sapiens) (UniProt P03372); assay: qHTS assay for small molecule antagonists of estrogen receptor alpha signaling (AID 588513; active means well fitted curve in the direction sought with a large enough effect in the signal ratio, with a control signal flat, not every such curve was filed as active; the % refers to the signal ratio; further: on the % scale 0 is the no-effect control and ±100 the full control effect); settings: ER-alpha-UAS-bla HEK293, beta-lactamase ratio, antagonist mode; series mostly up to 76.9 µM
Procedure, shortened: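 ER-alpha-UAS-bla GripTite HEK 293 cells in medium with 2% charcoal/dextran-treated FBS were preincubated 4 h at 37 C, dosed with compound (1:2 titration), stimulated with 0.5nM 17-beta-estradiol for 18 h, then read by CCF4 beta-lactamase fluorescence.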

[3] = biological target: Estrogen receptor (Homo sapiens) (UniProt P03372); assay: qHTS assay for small molecule agonists of estrogen receptor alpha signaling (AID 588514; calls by dose curve; further: potency means the concentration at half of the fitted maximal effect; nearly all actives have a fitted effect of over 70% in size); settings: ER-alpha-UAS-bla HEK293, beta-lactamase ratio, 18 h; series mostly up to 76.8 µM
Procedure, shortened: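 Cells were plated at 5000/well, incubated 4 hrs at 37 C, dosed with compound titration series, incubated 18 hrs at 37 C, loaded with CCF4 dye for 2 hrs at RT, then fluorescence was read.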

[4] = biological target: Bile acid receptor (Homo sapiens) (UniProt Q96RI1); assay: qHTS assay for small molecule antagonists of farnesoid X receptor signaling (AID 588526; calls by dose curve; further: on the % scale 0 is the no-effect control and ±100 the full control effect); settings: HEK293T FXR-UAS-bla, beta-lactamase ratio, antagonist mode; series mostly up to 76.7 µM
Procedure, shortened: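 Beta-lactamase reporter antagonist mode: HEK293T FXR-UAS-bla cells, titrated compound, CDCA stimulation, 16 h 37 C, CCF4 dye 2 h RT. Data normalized to CDCA 50 uM and DMSO; Hill-fit IC50.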

[5] = qHTS assay for small molecule antagonists of peroxisome proliferator-activated receptor delta signaling (AID 588535; active means well fitted inhibition curve with a large enough effect in the signal ratio, with a control signal flat, not every such curve was filed as active; the % refers to the signal ratio;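 on max response: cells co-treated with a PPAR-delta agonist as stimulator during compound exposure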); settings: HEK293T PPARd-UAS-bla, beta-lactamase FRET ratio, 18 h; 460 nm channel
Procedure, shortened: (§2)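 HEK293T PPAR-delta-UAS-bla cells, 4000/well, 2% charcoal/dextran FBS; 5 h 37 C; cpd titration; 18 h 37 C; CCF4 2 h RT; FI 460/530 nm; Hill fit → IC50, efficacy.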

[6] = biological target: Peroxisome proliferator-activated receptor delta (Homo sapiens) (UniProt Q03181); assay: as above; settings: HEK293T PPARd-UAS-bla, beta-lactamase FRET ratio, 18 h; series mostly up to 76.7 µM
Procedure, shortened: as §2

[7] = biological target: Peroxisome proliferator-activated receptor gamma (Homo sapiens) (UniProt P37231); assay: qHTS assay for small molecule agonists of peroxisome proliferator-activated receptor gamma signaling (AID 588536; active means well fitted curve in the direction sought with a large enough effect in the signal ratio, with a control signal flat, not every such curve was filed as active; the % refers to the signal ratio;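 further: 0% = DMSO basal wells and 100% = rosiglitazone at 2 µM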); settings: HEK293 PPARg-UAS-bla, beta-lactamase ratio, 16 h, percent of rosiglitazone response, DMSO as zero; series mostly up to 76.7 µM
Procedure, shortened: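 HEK293 UAS-bla reporter line, 1% charcoal/dextran FBS; titration, 16 h, 37 C; CCF4 loading 2 h RT; fluorescence 460/530 nm. Normalized to rosiglitazone 2 uM = 100%, DMSO = 0%.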

[8] = qHTS assay for small molecule agonists of retinoid X receptor alpha signaling (AID 588544; calls by dose curve;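 on activation: 0% = DMSO basal wells and 100% = reference agonist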); settings: HEK293T RXRa-UAS-bla, beta-lactamase reporter, 18 h; 530 nm emission
[9] = biological target: Retinoic acid receptor RXR-alpha (Homo sapiens) (UniProt P19793); assay: as above; settings: HEK293T RXRa-UAS-bla, beta-lactamase reporter, 18 h; series mostly up to 76.7 µM
[10] = biological target: Thyroid hormone receptor beta (Homo sapiens) (UniProt P10828); assay: qHTS assay for small molecule agonists of thyroid hormone receptor beta signaling (AID 588545; calls by dose curve); settings: TR-UAS-bla GripTite HEK 293, beta-lactamase ratio, agonist mode, 18 h; series mostly up to 76.7 µM
Procedure, shortened: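 HEK 293 TR-UAS-bla; agonist mode; 18 hrs, 37 C; CCF4, ex 405/em 460 and 530 nm; norm. T3 10 nM = 100%, DMSO = 0%; Hill fit → EC50, efficacy.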

[11] = qHTS assay for small molecule antagonists of retinoid X receptor alpha signaling (AID 588546; active means well fitted inhibition curve with a large enough effect in the signal ratio, with a control signal flat, not every such curve was filed as active; the % refers to the signal ratio;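 further: cells stimulated with 9-cis-retinoic acid as agonist; on the % scale 0 is the no-effect control and ±100 the full control effect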); settings: HEK293T RXRa-UAS-bla, beta-lactamase ratio, antagonist mode; measured here: W530 green channel, cytotoxicity proxy
Procedure, shortened: (§3)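 Beta-lactamase reporter inhibition, read as CCF4 fluorescence ratio (ex 405, em 460/530 nm) after 2 h at RT. HEK293T UAS-bla cells, 2500/well, were stimulated with 9-cis-RA at 500 or 100 nM final alongside test compound for 18 h at 37 C.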

[12] = biological target: Retinoic acid receptor RXR-alpha (Homo sapiens) (UniProt P19793); assay: as above; settings: HEK293T RXRa-UAS-bla, beta-lactamase ratio, antagonist mode
Procedure, shortened: as §3

[13] = qHTS assay for small molecule agonists of the antioxidant response element (ARE) signaling pathway (AID 651741; active means well fitted activation curve with a large enough effect in the signal ratio; the % refers to the signal ratio; further: potency means the concentration at half of the fitted maximal effect); settings: HepG2 ARE-bla reporter, beta-lactamase FRET ratio, 16 h; series mostly up to 96 µM
Procedure, shortened: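 Quantitative HTS in HepG2 cells stably expressing an ARE-beta-lactamase reporter; 16 h compound exposure at 37 C, followed by 2 h room-temperature incubation with LiveBLAzer B/G FRET substrate and fluorescence measurement.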

[14] = qHTS assay for small molecule activators of the p53 signaling pathway (AID 651743; active means well fitted activation curve with a large enough effect in the signal ratio, not every such curve was filed as active; the % refers to the signal ratio; further: % of control where 0% means no effect); settings: HCT-116 p53RE-bla, beta-lactamase FRET ratio, 16 h; activation: stronger effect = higher value
Procedure, shortened: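 Read-out is fluorescence intensity from the LiveBLAzer B/G FRET substrate, added for 2 hours at room temperature after HCT-116 p53RE-bla cells had been incubated with compounds for 16 hours at 37 C.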

[15] = qHTS assay for small molecule activators of the nuclear factor-kappa B (NF-kB) signaling pathway (AID 651749; active means well fitted activation curve with a large enough effect in the signal ratio; the % refers to the signal ratio; further: % of control where 0% means no effect); settings: NF-kB-bla ME-180 cells, beta-lactamase FRET ratio, 16 h; stronger effect = higher value
Procedure, shortened: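 Readout: beta-lactamase reporter driven by an NF-kB response element, detected fluorescently as loss of FRET. Cells were the ME-180 line, treated 16 hr at 37C with pin-transferred compound.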

[16] = qHTS assay for environmental chemicals that activate the Aryl hydrocarbon Receptor (AhR) signaling pathway (AID 651777); settings: 1A2-DRE human hepatoma cells, luciferase, 24 h; activation: stronger effect = higher value; further: % of control where 0% means no effect; nearly all actives have a fitted effect of over 15% in size
Procedure, shortened: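 Reporter gene assay: hepatoma cells with DRE/CYP1A2-luciferase, 24 hr compound incubation at 37 C, 5% CO2, luminescence after One-Glo (30 min, RT).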

[17] = biological target: Peroxisome proliferator-activated receptor alpha (Homo sapiens) (UniProt Q07869); assay: qHTS assay for small molecule agonists of the peroxisome proliferator-activated receptor alpha (PPARalpha) signaling pathway (AID 651778); settings: PathHunter PPARalpha complementation, chemiluminescence, 6 h; max response: stronger effect = higher value; further: % of control where 0% means no effect
Procedure, shortened: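 Chemiluminescence from complemented enzyme reported PPARalpha activation in cells after 6 hr of compound treatment at 37 C. The detection reagent was incubated for 60 min at room temperature, and compounds were scored as agonists.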

[18] = biological target: Nuclear receptor subfamily 1 group I member 2 (Rattus norvegicus) (UniProt Q9R1A7); assay: qHTS assay for small molecule activators of the rat pregnane X receptor (rPXR) signaling pathway (AID 651751; call rule not given here; further: 0% is about no effect); settings: rPXR reporter cells, luciferase (One-Glo), 24 h
Sequence of Nuclear receptor subfamily 1 group I member 2 (Rattus norvegicus) (Q9R1A7 whole entry, looked up): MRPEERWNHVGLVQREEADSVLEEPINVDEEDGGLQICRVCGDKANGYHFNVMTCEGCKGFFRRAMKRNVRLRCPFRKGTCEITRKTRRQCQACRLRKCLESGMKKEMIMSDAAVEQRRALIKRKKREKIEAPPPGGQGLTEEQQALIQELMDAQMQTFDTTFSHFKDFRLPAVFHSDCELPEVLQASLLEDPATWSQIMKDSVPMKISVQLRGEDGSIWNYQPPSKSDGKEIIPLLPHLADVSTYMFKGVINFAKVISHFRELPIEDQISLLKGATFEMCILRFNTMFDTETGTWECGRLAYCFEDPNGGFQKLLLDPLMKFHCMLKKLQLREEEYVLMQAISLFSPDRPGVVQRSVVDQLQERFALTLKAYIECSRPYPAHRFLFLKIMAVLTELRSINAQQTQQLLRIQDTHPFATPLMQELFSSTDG

Sequence of Retinoic acid receptor RXR-alpha (Homo sapiens) (P19793 whole entry, looked up): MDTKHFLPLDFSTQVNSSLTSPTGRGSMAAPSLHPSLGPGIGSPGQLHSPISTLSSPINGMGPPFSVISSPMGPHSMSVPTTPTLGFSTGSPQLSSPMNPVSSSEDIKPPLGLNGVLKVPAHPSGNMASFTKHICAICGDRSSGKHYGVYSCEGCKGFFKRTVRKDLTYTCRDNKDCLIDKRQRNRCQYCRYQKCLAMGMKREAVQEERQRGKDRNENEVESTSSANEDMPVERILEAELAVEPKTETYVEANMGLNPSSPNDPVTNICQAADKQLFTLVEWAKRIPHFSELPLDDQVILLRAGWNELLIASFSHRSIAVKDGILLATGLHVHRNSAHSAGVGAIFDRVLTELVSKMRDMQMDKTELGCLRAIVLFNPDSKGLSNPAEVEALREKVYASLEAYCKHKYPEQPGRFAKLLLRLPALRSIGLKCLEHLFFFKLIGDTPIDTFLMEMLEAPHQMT
Sequence of Estrogen receptor (Homo sapiens) (P03372 whole entry, looked up): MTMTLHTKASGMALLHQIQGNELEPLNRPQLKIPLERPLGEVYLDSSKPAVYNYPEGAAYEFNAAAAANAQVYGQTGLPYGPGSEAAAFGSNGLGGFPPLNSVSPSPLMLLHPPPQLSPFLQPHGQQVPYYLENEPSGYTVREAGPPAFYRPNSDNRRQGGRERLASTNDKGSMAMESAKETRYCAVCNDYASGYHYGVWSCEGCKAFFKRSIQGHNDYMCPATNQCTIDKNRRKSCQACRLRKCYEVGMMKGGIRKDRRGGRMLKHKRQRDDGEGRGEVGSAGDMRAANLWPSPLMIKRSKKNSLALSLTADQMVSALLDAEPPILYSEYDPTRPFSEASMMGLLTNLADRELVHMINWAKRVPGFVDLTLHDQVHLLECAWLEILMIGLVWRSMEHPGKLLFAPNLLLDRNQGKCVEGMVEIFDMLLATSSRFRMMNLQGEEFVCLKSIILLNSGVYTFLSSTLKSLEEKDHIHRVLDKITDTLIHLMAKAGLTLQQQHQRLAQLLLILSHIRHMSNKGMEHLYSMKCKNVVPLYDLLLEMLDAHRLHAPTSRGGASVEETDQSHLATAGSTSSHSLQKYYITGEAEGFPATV
Sequence of Peroxisome proliferator-activated receptor alpha (Homo sapiens) (Q07869 whole entry, looked up): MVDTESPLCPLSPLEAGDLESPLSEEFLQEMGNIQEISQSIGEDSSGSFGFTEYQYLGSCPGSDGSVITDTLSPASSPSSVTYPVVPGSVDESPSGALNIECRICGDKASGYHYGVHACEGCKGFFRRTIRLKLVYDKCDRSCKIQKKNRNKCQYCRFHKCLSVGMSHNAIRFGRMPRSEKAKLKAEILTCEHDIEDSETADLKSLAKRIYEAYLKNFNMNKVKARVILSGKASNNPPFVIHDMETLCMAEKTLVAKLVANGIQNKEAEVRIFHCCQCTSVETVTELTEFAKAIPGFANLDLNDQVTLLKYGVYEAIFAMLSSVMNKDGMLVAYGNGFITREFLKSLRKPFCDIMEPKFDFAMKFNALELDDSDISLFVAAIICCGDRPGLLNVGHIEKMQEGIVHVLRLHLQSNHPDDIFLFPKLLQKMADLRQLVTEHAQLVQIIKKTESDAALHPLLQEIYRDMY
Sequence of Tyrosyl-DNA phosphodiesterase 1 (Homo sapiens) (Q9NUW8 whole entry, looked up): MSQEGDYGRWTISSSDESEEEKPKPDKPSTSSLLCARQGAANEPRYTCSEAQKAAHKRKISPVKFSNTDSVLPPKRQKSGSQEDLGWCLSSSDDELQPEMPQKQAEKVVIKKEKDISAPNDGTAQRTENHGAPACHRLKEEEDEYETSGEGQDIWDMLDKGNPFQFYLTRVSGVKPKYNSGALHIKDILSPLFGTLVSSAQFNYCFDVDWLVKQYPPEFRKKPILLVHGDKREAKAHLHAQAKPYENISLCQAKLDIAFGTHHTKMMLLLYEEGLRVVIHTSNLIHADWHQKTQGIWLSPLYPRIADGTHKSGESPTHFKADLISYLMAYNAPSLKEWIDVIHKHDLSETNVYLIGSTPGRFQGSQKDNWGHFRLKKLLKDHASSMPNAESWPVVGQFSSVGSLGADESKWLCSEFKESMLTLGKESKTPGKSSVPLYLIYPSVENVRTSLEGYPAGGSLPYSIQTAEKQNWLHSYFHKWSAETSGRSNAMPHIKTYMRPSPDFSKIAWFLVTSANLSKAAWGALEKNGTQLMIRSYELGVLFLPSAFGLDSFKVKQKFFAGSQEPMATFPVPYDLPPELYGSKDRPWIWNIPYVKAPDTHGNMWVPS
Sequence of Thyroid hormone receptor beta (Homo sapiens) (P10828 whole entry, looked up): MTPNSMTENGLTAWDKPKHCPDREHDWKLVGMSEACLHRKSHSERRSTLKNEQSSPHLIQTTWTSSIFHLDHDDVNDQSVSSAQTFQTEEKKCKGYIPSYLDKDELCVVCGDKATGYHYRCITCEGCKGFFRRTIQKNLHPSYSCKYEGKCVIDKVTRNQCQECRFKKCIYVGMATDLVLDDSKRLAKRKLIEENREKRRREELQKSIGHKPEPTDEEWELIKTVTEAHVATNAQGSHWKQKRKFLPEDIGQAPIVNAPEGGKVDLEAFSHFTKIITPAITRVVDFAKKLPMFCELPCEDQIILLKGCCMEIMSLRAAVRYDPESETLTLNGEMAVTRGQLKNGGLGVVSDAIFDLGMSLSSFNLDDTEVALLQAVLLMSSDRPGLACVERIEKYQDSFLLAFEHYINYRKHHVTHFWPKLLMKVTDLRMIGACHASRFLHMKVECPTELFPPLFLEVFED
Sequence of Bile acid receptor (Homo sapiens) (Q96RI1 whole entry, looked up): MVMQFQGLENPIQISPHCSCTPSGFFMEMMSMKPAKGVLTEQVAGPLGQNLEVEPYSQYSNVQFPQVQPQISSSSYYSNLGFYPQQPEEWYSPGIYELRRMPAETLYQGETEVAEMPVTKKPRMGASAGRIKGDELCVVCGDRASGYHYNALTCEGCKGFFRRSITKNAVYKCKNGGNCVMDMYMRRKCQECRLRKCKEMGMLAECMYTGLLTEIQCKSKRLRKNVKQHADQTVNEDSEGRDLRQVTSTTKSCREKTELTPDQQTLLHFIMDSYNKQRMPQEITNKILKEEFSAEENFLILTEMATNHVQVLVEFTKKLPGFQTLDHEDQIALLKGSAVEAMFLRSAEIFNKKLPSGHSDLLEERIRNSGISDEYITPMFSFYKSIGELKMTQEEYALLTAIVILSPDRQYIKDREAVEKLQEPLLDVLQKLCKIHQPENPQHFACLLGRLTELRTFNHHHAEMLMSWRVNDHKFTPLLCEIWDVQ
Sequence of Peroxisome proliferator-activated receptor gamma (Homo sapiens) (P37231 whole entry, looked up): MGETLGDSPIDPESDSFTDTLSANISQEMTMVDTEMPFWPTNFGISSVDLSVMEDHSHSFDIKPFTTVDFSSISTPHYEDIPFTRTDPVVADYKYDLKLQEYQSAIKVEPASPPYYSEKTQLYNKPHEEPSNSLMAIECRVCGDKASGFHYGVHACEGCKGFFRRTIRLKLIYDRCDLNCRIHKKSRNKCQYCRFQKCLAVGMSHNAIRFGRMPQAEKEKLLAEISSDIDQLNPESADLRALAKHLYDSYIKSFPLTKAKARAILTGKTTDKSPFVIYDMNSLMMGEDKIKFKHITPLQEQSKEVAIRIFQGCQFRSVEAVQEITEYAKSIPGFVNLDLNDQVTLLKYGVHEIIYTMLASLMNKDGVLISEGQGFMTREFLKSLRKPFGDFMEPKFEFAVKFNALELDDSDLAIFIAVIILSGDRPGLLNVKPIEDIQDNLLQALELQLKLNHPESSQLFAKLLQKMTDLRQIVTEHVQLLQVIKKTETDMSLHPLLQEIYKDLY
Sequence of Peroxisome proliferator-activated receptor delta (Homo sapiens) (Q03181 whole entry, looked up): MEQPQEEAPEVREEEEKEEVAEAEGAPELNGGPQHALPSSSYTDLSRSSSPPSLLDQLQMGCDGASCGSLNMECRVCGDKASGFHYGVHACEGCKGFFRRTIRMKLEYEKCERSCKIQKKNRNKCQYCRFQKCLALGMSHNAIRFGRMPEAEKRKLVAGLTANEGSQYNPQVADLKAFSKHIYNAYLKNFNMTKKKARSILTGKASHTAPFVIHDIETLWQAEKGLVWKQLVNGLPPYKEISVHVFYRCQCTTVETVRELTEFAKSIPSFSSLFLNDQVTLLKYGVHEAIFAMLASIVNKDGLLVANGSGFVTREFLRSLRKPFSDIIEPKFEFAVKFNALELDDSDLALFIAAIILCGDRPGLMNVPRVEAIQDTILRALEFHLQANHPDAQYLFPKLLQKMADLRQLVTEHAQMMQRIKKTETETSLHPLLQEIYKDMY

O=C(O)[C@@H](O)[C@@H](O)[C@H](O)[C@H](O)CO
active: Potency [1] 5.01 µM

C[C@]12CC[C@H]3c4ccc(O)cc4CC[C@@H]3[C@H]1CC[C@@H]2OP(=O)(O)O
inactive: Potency (CP260) | Potency (CP286)

N[C@@H](Cc1ccccc1)C(=O)O
-16.9%: max response [5]
-15%: max response [11]
inactive: outcome [2] | Potency [4] | outcome [6] | outcome [7] | Potency [9] | Potency [10] | max response [12] 7.11% | activation [14] -1.26% | activation [15] 0.13% | activation [16] -0.444% | max response [17] -0.0138% | Potency (CP260) | Potency (CP286) | max response [18] -0.251%
active: Potency [3] 11.2 µM | Potency [13] 54.5 µM
-4.85%: max response [8]
